Source: PubChem (National Center for Advancing Translational Sciences (NCATS))
MCF10A rereplic: A quantitative high throughput screen for small molecules that induce DNA re-replication in MCF 10a normal breast cells; AID 624296, 2012; Potency, µM (titrated, usually from 46.1 µM), for the others: at the top dose activity, positive = re-replication, actives largely listed as activators; MCF 10A DNA re-replication, Hoechst nuclear intensity, 48 h; 350,000 compounds, 2.9% hits; note: potency is the fitted concentration of half-maximal effect; % of control where 0% means no effect; nearly all actives have a fitted effect of over 50% in size
PINK1 modulator: A Quantitative High throughput Screen to Identify Chemical Modulators of PINK1 Expression; PINK1 immunofluorescence, high-content cytometry, 24 h; Potency, µM (highest dose often 76.6 µM), for the others: at the highest dose activation (PINK1 increase), usual class: activators; 410,000 compounds, 0.2% hits; active = well fitted activation curve with a large enough effect; inconclusive = small, poorly fitted or top-dose-only effect; cell line not stated here; note: potency is the fitted concentration of half-maximal effect; % of control where 0% means no effect; nearly all actives have a fitted effect of over 65% in size
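PINK1 protein level read as immunofluorescence by microplate cytometer in a fixed, stained stable cell line after 24 h exposure to five compound concentrations, with CCCP as control.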
IL-1B inflam inh: qHTS for Inhibitors of Inflammasome Signaling: IL-1-beta AlphaLISA Primary Screen | THP-1 LPS/ATP IL-1B secretion, AlphaLISA, 16 h; active compounds read low | activity change, % at 57.5 µM | 360,000 compounds, 4.7% hits | AID 743279, 2014; in the data active = activity change below about -50%; inconclusive = mostly about -30% to -49%; note: % is set by controls: 0 for no effect and ±100 for the full control effect
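THP-1 cells pretreated 1 hr with compounds (up to 57.5 uM final), then stimulated with LPS (250 ng/mL final) plus ATP (1.25 mM final); secreted IL-1B measured by AlphaLISA after 16 hr, decreased signal indicating inhibition.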
SW480 rerep: A quantitative high throughput screen for small molecules that induce DNA re-replication in SW480 colon adenocarcinoma cells; SW480 DNA re-replication, Hoechst DNA content imaging, 48 h; Potency, µM (titrated, usually from 46.1 µM), for inactives: at the highest dose re-replication activation, actives largely listed as activators; 340,000 compounds, 1.8% hits; note: potency is the fitted concentration of half-maximal effect; % of control where 0% means no effect; nearly all actives have a fitted effect of over 55% in size
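DNA re-replication was detected as more nuclei of elevated Hoechst intensity after 48 hr exposure to compound (23 nL pinned per well of 250 cells).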
S2 tox: Viability Counterscreen for Primary qHTS for Inhibitors of ATXN expression | S2 cells (HEK-293 line with an ATXN2-luciferase reporter) viability, CellTiter-Fluor protease fluorescence, 24 h | Potency, µM (highest dose often 56.7 µM), most hits filed as cytotoxic | 400,000 compounds, 0.49% hits; note: potency is the fitted concentration of half-maximal effect; nearly all actives have a fitted effect of over 40% in size
ATXN2 expr inh: Primary qHTS for Inhibitors of ATXN expression. HEK-293 ATXN2-luciferase reporter, luminescence, 24 h. Potency, µM (doses to about 57 µM), for inactives: top-dose activity change, negative = inhibition, most hits filed as inhibitors. 360,000 compounds, 0.72% hits. AID 1745845, 2022; note: potency is the fitted concentration of half-maximal effect; % is set by controls: 0 for no effect and ±100 for the full control effect; nearly all actives have a fitted effect of over 55% in size
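qHTS (up to 57 uM final) was run with 24 h compound exposure of reporter cells at 37 °C. Each well was multiplexed: SteadyGlo luminescence measured ATXN2-luciferase expression after a fluorogenic Gly-Phe-AFC viability readout (25 uM final).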
The depositor's hits bear a star; i = inactive; ? = inconclusive; nt = no result given; [ ] = remark or other dose. Rows were chosen to be rich in hits. Some 7.1% of all compounds tested hit in one or more screens of this group. Unless noted, calls come from the whole dose curve; as a rule, active = well fitted curve in the direction sought with a large enough effect; inconclusive = small, poorly fitted or top-dose-only effect, or another doubt; inactive = no such curve, though single readings can be large; an effect the other way counts as inactive or inconclusive.

SMILES	MCF10A rereplic	PINK1 modulator	IL-1B inflam inh	SW480 rerep	S2 tox	ATXN2 expr inh
CCOC(=O)c1c(Oc2ccc(C(C)=O)cc2)nnc(-c2ccccc2)c1-c1ccccc1	nt	1%	nt	nt	?	?
Cc1ccc(C2C(C#N)=C(N)Oc3cc4c(cc32)OCO4)cc1 (centres undefined)	?	2%	-18	?	i	1%
CCc1c(O)nc(SCC(=O)Nc2ccccc2)n(-c2ccccc2)c1=O	3.7µM*	1%[38.3 µM]	28	21µM*	i	1%
Cc1cc(C)n(-c2nc(Nc3ccccc3)nc(-n3nc(C)cc3C)n2)n1	5%	-4%[38.3 µM]	-2	-10%	i	-3%
COc1cc(CN2CCCC(n3cc(C(=O)N4CCCCC4)nn3)C2)cc(OC)c1 (centres undefined)	nt	-1%	nt	nt	i	nt
COc1ccc(CCNC(=O)Cn2ncc3c(C)n(Cc4ccccc4F)c(C)c3c2=O)cc1OC	nt	3%	nt	nt	nt	nt
OCC1(Cc2ccc(Cl)cc2)CCN(CC2CC=CCC2)CC1 (centres undefined)	?	5%	-62*	-4%	i	8%
CCc1ccc(Nc2nnc(SCC(=O)NC(=O)c3cccn3C)s2)cc1	18µM*	1%	38	?	i	-5%
c1cnc2cc3c(cc2n1)[C@@H]1CNC[C@H]3C1	nt	nt	nt	nt	i	nt
CCOC(=O)c1nc(N2CCN(c3ccc(F)cc3)CC2)c2c(C)noc2n1	nt	0%	nt	nt	i	-8%
CN1CCN(c2ccc(S(=O)(=O)N3CCCCC3)cc2NC(=O)/C=C/c2ccc(Cl)c([N+](=O)[O-])c2)CC1	?	-2%	-81*	?	?	22µM*
COc1cccc(C(=O)Nc2cccc(-c3nc4ncccn4c3C)c2)c1	nt	-1%	nt	nt	nt	nt
CCN(CC)CCCN(Cc1cc2ccc(C)c(C)c2[nH]c1=O)C(=O)NC1CCCCC1	-24%	0%[38.3 µM]	-52*	14%	i	-13%
CCOc1ccc2nc(NC(=O)Nc3ccccc3)sc2c1	-7%	4%	-6	-2%	i	74%
CC(C)(O)CCc1ccc(OCc2cc(-c3cccc(OC(F)F)c3)c3ncccc3c2)cc1	nt	nt	nt	nt	nt	4%
CCS(=O)(=O)Nc1ccc(C(=O)c2ccccc2)cc1	2%	-1%	-52*	0%	i	-12%
CCOC(=O)c1cc2nc(Nc3ccc(OC)cc3)sc2s1	4.6µM*	12%	-1	?	i	8%
CCNc1cc(NC2CCC(O)CC2)nc(Nc2ccc3c(ccn3Cc3ccccc3)c2)n1 (centres undefined)	nt	nt	nt	nt	nt	-19%
NS(=O)(=O)c1ccc(N/N=C/c2ccncc2)cc1	-35%	0%	0	6%	i	-7%
CCOc1cc(S(=O)(=O)Nc2cc(C)cc(C)c2)ccc1Cl	?	15%[38.3 µM]	-59*	23%	?	?
Cc1c(C(=O)N2CCN(C(C)C)CC2)sc2ncnc(NCc3ccco3)c12	nt	0%	nt	nt	i	nt
Cc1cccc(NC(=O)c2c(C)oc3ncn(CC(C)C)c(=O)c23)n1	nt	-1%	nt	nt	i	4%
CCCN(CCC)CCNC(=O)c1cc2c(=O)n(C)c3ccccc3c2n1C	?	2%	-63*	1%	?	-25%
COc1cc(C(=O)OCC(=O)Nc2ccc(S(=O)(=O)NC3=NCCCCC3)cc2)cc(OC)c1OC	-2%	0%	3	-20%	nt	nt
